In PubChem BioAssay AID720648 (The Scripps Research Institute Molecular Screening Center, 2013) one finds inhibition data, which are given here for 25 compounds.

The term inhibition denotes the relative decrease from the control value, in per cent.

Screen size: about 370,000 compounds; about 3,100 (0.84%) were called active.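 How the source made its calls: active means inhibition above the mean of compounds lying between control limits plus 3 SD, set per campaign (cut at about 8.5% in these data); inactive means the rest.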 Shown is part of a subset that was picked to be rich in actives.

Disintegrin and metalloproteinase domain-containing protein 17 (Homo sapiens), sequence (P78536 215-824 limits assumed): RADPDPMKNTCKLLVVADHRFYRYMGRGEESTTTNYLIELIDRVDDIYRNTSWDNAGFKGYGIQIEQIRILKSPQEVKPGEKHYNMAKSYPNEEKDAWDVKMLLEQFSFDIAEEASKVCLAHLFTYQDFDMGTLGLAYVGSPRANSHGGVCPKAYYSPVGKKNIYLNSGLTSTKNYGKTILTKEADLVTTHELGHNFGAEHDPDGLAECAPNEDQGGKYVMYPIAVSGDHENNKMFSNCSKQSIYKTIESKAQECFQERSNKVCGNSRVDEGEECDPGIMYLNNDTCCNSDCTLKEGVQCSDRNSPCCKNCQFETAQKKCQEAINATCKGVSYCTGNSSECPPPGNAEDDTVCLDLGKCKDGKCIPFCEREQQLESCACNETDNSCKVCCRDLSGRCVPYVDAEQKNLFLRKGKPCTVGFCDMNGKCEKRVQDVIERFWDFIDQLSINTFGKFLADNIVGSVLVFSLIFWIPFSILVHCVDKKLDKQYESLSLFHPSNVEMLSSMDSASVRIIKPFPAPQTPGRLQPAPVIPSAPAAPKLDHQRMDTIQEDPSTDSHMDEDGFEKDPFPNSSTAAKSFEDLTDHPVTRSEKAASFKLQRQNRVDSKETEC

The test concerns the target Disintegrin and metalloproteinase domain-containing protein 17 (Homo sapiens) (UniProt P78536). Nature of the test: ADAM17 inhibitors, primary screen, biochemical, QFRET (AID 720648).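 Further: 0% = DMSO-only wells as the low control.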 As to conditions: recombinant ADAM17, EDANS/DABCYL FRET peptide cleavage; at 6.95 µM; stronger effect = higher value.
For `Cc1ccc(NC(=O)c2cc(C)nn2-c2ccccc2)c(C)c1`, the inhibition is 3.11% (inactive). With `Cn1c(=O)c2c(nc(N/N=C/c3cccs3)n2Cc2ccc(Br)cc2)n(C)c1=O` the figure was 9.47% (active); with `O=C1Nc2ccccc2OC1CC(=O)N1CCCCCCC1` (stereo not given), -1.23% (inactive); with `Cc1ccc(NC(=O)CCNS(=O)(=O)c2ccc3c(c2)oc(=O)n3C)cc1C`, 1.53% (inactive).

Consider `CCCCN=C1N/C(=C\c2ccco2)C(=O)N1c1ccccc1`, for which the inhibition is -3.3% (inactive). `CCOC(=O)N1CCN(C(=O)C[C@@H]2C(=O)N(CCc3ccc(Cl)cc3)C3=CCCC[C@]32C(=O)OCC)CC1`: the inhibition is -1.27% (inactive).

As for `CN(C)Cc1cn(-c2ccc(-c3noc4c3C(=O)N(CC(=O)N3CCOCC3)CC4)cc2)nn1`, the inhibition is -1.12% (inactive).

Take `Cn1nc(C(F)(F)F)c2cc(C(=O)N3CCOCC3)sc21`: the inhibition was -1.03% (inactive). To `CCN(Cc1ccccc1)S(=O)(=O)c1cc(C(=O)O)ccc1OC` belongs 0.35% (inactive).

With `COc1ccc([C@@H]2[C@@H]3C(=O)N(C(C)(C)C)C(=O)[C@@H]3[C@]3(Cc4ccccc4)C(=O)N(c4cccc(Br)c4)C(=O)N23)cc1`, the inhibition is 13.1% (active). To `COc1ccnc(NC(=S)N2CCN(c3ncc(C(F)(F)F)cc3Cl)CC2)c1` belongs -3.73% (inactive); to `CC(C)CNc1cccc2c1S(=O)(=O)N(Cc1cn(Cc3ccccc3C(F)(F)F)nn1)Cc1ccccc1O2`, -9.08% (inactive); to `COc1cc(C(=O)NNC(=O)c2ccc(S(=O)(=O)N3CCCCC3)cc2)cc(OC)c1OC`, 0.14% (inactive). With `CC(C)(C)OC(=O)CNC(=O)c1[nH]cnc1C(=O)N[C@@H](Cc1ccccc1)C(=O)OCc1ccccc1` the figure was 11.2% (active). For `CCOc1ccc(CCNC(=O)COC(=O)C2CCN(c3ccc(C(F)(F)F)cn3)CC2)cc1OCC`, the inhibition is -1.24% (inactive).

As for `COc1cccc(NC(=O)C/C(C)=N/NC(=O)C2CCCCC2)c1`, the inhibition is -3.38% (inactive). On to `Cc1cc(Nc2ccccc2)n(C(=O)c2ccc(N)cc2)n1`, for which the inhibition is 8.62% (active).

Take `CCCCn1nnnc1C(c1cccc(OC)c1OC)N1CCN(C/C=C/c2ccccc2)CC1` (stereo not given): the inhibition was 3.3% (inactive).

Regarding `CCC(C)[C@@H](C(=O)OC)N(CCc1cn(Cc2ccccc2)nn1)S(=O)(=O)c1ccccc1Br` (stereo not given in full), the inhibition is 6.37% (inactive).

`CCC(=O)c1c(CC)c2n3c1=CC[C@H]3CC(Br)C=2` (stereo not given in full): the inhibition is -4.68% (inactive). With `O=C(CN1CCN(c2nc(-c3ccccc3)cs2)CC1)NCc1ccc2c(c1)OCO2` the figure was 11.7% (active). Consider `COCCNC(=O)c1ccc(-n2c(SCc3cccnc3)nc3ccccc3c2=O)cc1`, for which the inhibition was -0.26% (inactive).

Regarding `CSc1ccc(CNC(=O)c2ccc(NC(=O)C3=CSCCO3)cc2)cc1`, the inhibition was 0.22% (inactive). With `Cc1ccccc1NC(=O)C1CCN(c2ncccn2)CC1` the figure was -12.7% (inactive). To `O=C(CNS(=O)(=O)c1ccccc1F)N1CCN(c2ccccn2)CC1` belongs -2.81% (inactive).
